FAS-TE inh: FAS thioesterase (human) inhibition; P49327; recombinant FAS-TE, OMFH fluorogenic substrate, fluorescence endpoint; inhibition, % at 15 µM; 0.67% of 360,000 active; AID 602261;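 active means compounds whose normalised, plate-corrected inhibition of enzyme fluorescence in the single-dose primary screen is 50% or more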;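 further: 0% = DMSO with enzyme and 100% = substrate without enzyme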
ADAM17 inh: inhibitors of human ADAM17. AID 720648. recombinant ADAM17, EDANS/DABCYL FRET peptide cleavage. 0.83% of 370,000 active. P78536. inhibition, % at 6.95 µM;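 active means inhibition above the mean of compounds lying between control limits plus 3 SD, set per campaign, cut at about 8.5% in these data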;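 further: 0% = DMSO-only wells as the low control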
NPR1 activator: GC-A (human) enzyme activation. HEK293 GC-A cells, cGMP TR-FRET, EC30 ANP; 0% at EC30 ANP, 100% saturating ANP. activation, % at 10 µM. 0.14% of 370,000 active. AID 1671463; in the data active means activation above about 40%
ADAM10 inh: inhibits human ADAM10 | inhibition, % at 7 µM | recombinant ADAM10, EDANS/DABCYL FRET peptide cleavage, 3 h | 0.62% of 370,000 active;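 active means inhibition above a per-campaign cutoff equal to the mean of compounds falling between control-based bounds plus 3 SD, cut at about 20% in these data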;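 further: 0% = DMSO wells while the 100% control is not disclosed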
NPR2 activator: GC-B (human) receptor activation; P20594; HEK293-GC-B cells, CNP EC30, cGMP TR-FRET; 0% at EC30 CNP, 100% saturating CNP; activation, % at 10 µM; 0.11% of 370,000 active; AID 1920062;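 active means activation at 10 µM reaching about 35% in either raw or pattern-adjusted values, limit read from the data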
ADAM10 counter: inhibits human ADAM10 in ADAM17 exosite counter-screen. shares compounds with ADAM17 inh. 47% of 2,900 active. recombinant ADAM10, EDANS/DABCYL FRET peptide cleavage, 3 h. inhibition, % at 6.95 µM;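 active means mean inhibition over the triplicate runs exceeds the activity threshold set in the earlier primary screen, cut at about 20% in these data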;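 further: 0% = DMSO wells and 100% = marimastat wells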
ADAM17 confirm: human ADAM17 inhibition, confirmation. shares compounds with ADAM17 inh. recombinant ADAM17, EDANS/DABCYL QFRET peptide cleavage. inhibition, % at 6.95 µM. 65% of 2,900 active;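 active means mean inhibition across replicates above the hit cutoff set in the primary screen, cut at about 8.5% in these data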;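 further: 0% = DMSO wells and 100% = marimastat wells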
Starred values were filed as active, the others as inactive; . = not tested or not shown. Rows were chosen to be rich in hits. Some 2% of all compounds tested hit in one or more screens of this group.

SMILES | FAS-TE inh | ADAM17 inh | NPR1 activator | ADAM10 inh | NPR2 activator | ADAM10 counter | ADAM17 confirm
COc1cccc([C@@H]2NC(=O)C/C=C/[C@H](C)[C@H](c3cccc(OC)c3)NC(=O)C/C=C/[C@@H]2C)c1 | . | -1 | -3 | 10 | -3 | . | .
O=C(NCc1n[nH]c(=S)n1-c1cccc(C(F)(F)F)c1)c1ccc(S(=O)(=O)N2CCCCC2)cc1 | 4 | 13* | 2 | 14 | 5 | 9 | 6
NS(=O)(=O)c1ccc(NCc2cc(Cl)ccc2OCc2ccc(F)cc2)cc1 | 22 | 9.3* | -13 | 16 | -8 | 20 | 12*
O=C(N1CCC(C(O)(c2ccccc2)c2ccccc2)CC1)n1ncc(C(O)(c2ccccc2)c2ccccc2)n1 | . | 8 | -5 | 15 | 2 | . | .
Clc1ccc(-c2nnc(SCc3cccc4ccccc34)n2-c2ccc(Cl)cc2)cc1 | . | 7 | -4 | 9 | 4 | . | .
COc1cccc(CNC(=O)CN2CCCc3ccccc32)c1OC | . | 0 | -1 | -10 | -9 | . | .
OC1(c2ccccc2)CC(c2ccccc2)c2ccccc2O1 (centres undefined) | 24 | 9.2* | -15 | 14 | -10 | 30* | 16*
c1ccc(-c2ccc(CNc3nc(-c4ccccn4)nnc3-c3ccccc3)cc2)cc1 | . | 5 | 0 | 14 | 1 | . | .
CCc1ccccc1Nc1cc(C(=O)NCc2ccccn2)c2ccccc2n1 | 1 | 9.0* | -1 | 18 | -2 | -2 | 8
Cc1ccccc1OCCCSc1nc2ccccc2[nH]1 | 14 | 8.8* | 1 | 19 | -6 | 15 | 10*
Nn1c(COc2cccc(Br)c2)nnc1SCC(=O)N1CCc2ccccc2C1 | 2 | 12* | -2 | 10 | -4 | 5 | 7
CC(C)C[C@H]1CNC(=S)N1C[C@H]1CCCN1C[C@H](Cc1ccccc1)N1C[C@H](Cc2ccc(O)cc2)N(CCc2ccccc2)C1=S | -100 | 9.5* | 0 | 7 | 4 | 14 | 9.5*
COc1ccc(NC(=O)c2oc3ccccc3c2NC(=O)C(C)(C)C)cc1 | 20 | 9.7* | 4 | 9 | -2 | 9 | 8.8*
COc1ccc(C(O)c2nc(-c3cccc(C(F)(F)F)c3)cs2)cc1 (centres undefined) | 28 | 13* | 2 | 9 | -5 | 27* | 13*
Cc1cnc(NC(=O)CSc2nnc(COc3ccccc3)o2)s1 | -2 | 0 | 0 | -2 | 3 | . | .
CCCCN1C(=O)N2Cc3cc(OC)ccc3C2CS1(=O)=O (centres undefined) | . | -2 | -2 | -4 | 5 | . | .
Cc1[nH]c2ccc(C(=O)NCCCN(C)C3CCCCC3)cc2c1C | -4 | 8.7* | -16 | 0 | -8 | -49 | -10
Cc1cccc(N2CCN(C(=O)CNC(=O)Cc3ccccc3)CC2)c1C | 2 | 0 | 0 | -6 | 8 | . | .
CNCC(=O)Nc1ccc(OC(F)(F)F)cc1 | -5 | -5 | 0 | -8 | 4 | . | .
CCCCS(=O)(=O)N1CCCc2nc(-c3ccc(OC)cc3)ccc21 | . | -29 | 1 | -114 | 6 | . | .
CCCCCCCCN1CCS(=O)(=O)N(Cc2ccc(F)cc2)C(C(=O)OC)C1 (centres undefined) | . | 1 | -2 | 2 | -6 | . | .
COc1ccc(Nc2nc(N)c([N+](=O)[O-])c(NCCO)n2)cc1 | -4 | 2 | -2 | -1 | -9 | . | .
CC(C)CC(=O)NC(=S)Nc1nc(-c2cccc3ccccc23)cs1 | 22 | 14* | -7 | 20 | -7 | 17 | 8
O[C@H](COc1ccc(F)cc1)CN1CCC(C(O)(c2ccccc2)c2ccccc2)CC1 | . | 3 | -3 | 6 | -4 | . | .
C[C@@H]1CN([C@@H](C)CO)C(=O)CCCn2nncc2CO[C@@H]1CN(C)S(=O)(=O)c1ccc(C#N)cc1 | -8 | 9.5* | 4 | 9 | 4 | 13 | 9.5*
SMILES | FAS-TE inh | ADAM17 inh | NPR1 activator | ADAM10 inh | NPR2 activator | ADAM10 counter | ADAM17 confirm
Nc1[nH]c2cc(C(F)(F)F)ccc2c1C(=O)NCc1ccc(F)cc1 | . | -3 | -2 | 0 | 6 | . | .
CC(=O)c1cc(-c2cccc(C#N)c2)c(=O)n2c1CCC2 | . | -4 | -2 | -6 | -8 | . | .
Cc1cc(C)c(OCC(=O)NCC2COc3ccccc3O2)c(C)c1 (centres undefined) | 23 | 15* | -6 | 11 | 3 | 9 | 5
COc1ccccc1NS(=O)(=O)c1cc(NC(=O)CCC(=O)c2cccs2)ccc1Cl | 29 | 4 | -1 | 11 | -2 | . | .
O=C(Nc1c(-c2ccc(F)cc2)nc2ncccn12)c1ccccc1 | . | -69 | -3 | -239 | 0 | . | .
CCOc1ccc(NC(=O)CN2CCN(c3ccc(F)cc3)CC2)cc1S(=O)(=O)N1CCCC1 | 8 | 11* | 1 | -1 | 2 | 2 | 5
CCC(C)c1ccccc1NC(=O)COC(=O)c1ccc2[nH]c3c(c2c1)CCCC3 (centres undefined) | 34 | 11* | -1 | 2 | -5 | -1 | 6
C=CC[C@@H](CC(=O)N[C@H](CO)Cc1ccccc1)C(=O)N[C@H](COC(=O)[C@@H](CC=C)Cc1ccc(F)cc1)C(C)(C)C | 8 | 8.7* | -5 | 16 | -6 | 34* | 19*
C[C@H]1[C@@H](NC(=O)C2CCOC2)CC[C@@]23CCCN2C(=O)CCC[C@@H]13 (some centres undefined) | . | 3 | 4 | 8 | 0 | . | .
COc1cc(NC(=O)Nc2cccc3cccnc23)cc(OC)c1OC | 15 | 13* | -1 | 13 | -12 | 7 | 7
COC(=O)c1cccc(N(C(=O)CNC(=O)c2ccco2)C(C(=O)NC2CCCC2)c2ccco2)c1 (centres undefined) | 1 | 8.8* | -4 | 3 | -1 | -3 | 2
Cc1cc(C(=O)Cn2nnc(-c3ccc(Cl)cc3)n2)c(C)n1CC1CCCO1 (centres undefined) | 20 | 9.0* | 6 | 10 | -3 | 17 | 9.6*
N#Cc1ccccc1NCCCN1CCC(C(O)(c2ccccc2)c2ccccc2)CC1 | . | -4 | -19 | -26 | -26 | . | .
COc1ccc(NC(=O)CSc2nc(C)cc(=O)[nH]2)cc1OC | . | 4 | 3 | 3 | -6 | . | .
Cc1ccc(O)c(-c2cc(C(=O)Nc3ccc(S(=O)(=O)N4CC(C)OC(C)C4)cc3)[nH]n2)c1 (centres undefined) | 0 | 9.2* | -7 | 16 | -9 | 17 | 9.4*
O=C(O)c1ccc2c(c1)N(Cc1cccc(F)c1)C(=O)CS2 | -6 | 8.9* | -4 | 15 | 1 | 4 | 3
